A selection: hits, their analogues and other compounds. The true share with any hit is near 3.5%.
BoNT-A LC inh2 = inhibitors of Botulinum neurotoxin A light chain protease; multiplex microsphere protease substrate cleavage, flow cytometry; inhibition, % at 10 µM; 0.17% of 360,000 active; AID 588499; further: plate controls were buffer without enzyme for full effect and enzyme alone for no effect
Autofluor counter = counter-screen for toxin protease inhibitors: compound fluorescence; 3.1% of 360,000 active; AID 624483; fluorescence intensity (concentration not given with the values); compound autofluorescence counterscreen, microsphere flow cytometry; active compounds read high; in the data active means fluorescence intensity above about 16000; inconclusive means no clear call, values can overlap the other calls
BoNT F protease = BoNT F light chain protease inhibition; Multiplex microsphere protease cleavage assay, flow cytometry; inhibition, % at 10 µM; 0.22% of 360,000 active; in the data active means inhibition above about 35%, passing the limit was not always enough; inconclusive means no clear call, values can overlap the other calls; further: plate controls were buffer without enzyme for full effect and enzyme alone for no effect
Anthrax LF inh2 = anthrax lethal factor protease inhibition | 0.12% of 360,000 active | multiplex microsphere protease cleavage assay, LF | P15917 | inhibition, % at 10 µM; further: plate controls were buffer without enzyme for full effect and enzyme alone for no effect
Target sequence (P15917 whole entry, looked up): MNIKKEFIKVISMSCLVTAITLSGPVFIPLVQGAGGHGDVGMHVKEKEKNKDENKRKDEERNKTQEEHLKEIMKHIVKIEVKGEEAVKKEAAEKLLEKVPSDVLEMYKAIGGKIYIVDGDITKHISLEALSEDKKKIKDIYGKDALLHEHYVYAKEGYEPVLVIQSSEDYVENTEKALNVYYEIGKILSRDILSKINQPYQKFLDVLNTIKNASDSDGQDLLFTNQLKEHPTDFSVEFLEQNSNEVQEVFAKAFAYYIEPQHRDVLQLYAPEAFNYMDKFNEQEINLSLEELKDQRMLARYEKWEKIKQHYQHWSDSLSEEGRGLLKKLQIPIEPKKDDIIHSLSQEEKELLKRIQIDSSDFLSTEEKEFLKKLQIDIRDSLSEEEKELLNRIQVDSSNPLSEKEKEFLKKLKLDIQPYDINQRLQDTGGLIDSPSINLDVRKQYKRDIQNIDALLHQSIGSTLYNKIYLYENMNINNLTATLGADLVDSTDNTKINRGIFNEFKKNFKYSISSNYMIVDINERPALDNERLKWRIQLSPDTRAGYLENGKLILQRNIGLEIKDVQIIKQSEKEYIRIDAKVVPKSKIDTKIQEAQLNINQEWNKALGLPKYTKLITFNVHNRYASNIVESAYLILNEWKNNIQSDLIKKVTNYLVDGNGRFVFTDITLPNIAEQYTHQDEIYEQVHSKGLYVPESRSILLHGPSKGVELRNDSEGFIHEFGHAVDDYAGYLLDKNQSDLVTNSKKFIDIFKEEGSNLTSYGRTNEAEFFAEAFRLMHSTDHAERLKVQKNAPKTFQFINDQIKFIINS
An asterisk follows results filed as active. Unless noted, no stated cut-off is given here; in the data, active means inhibition above about 30%; inconclusive means no clear call, values can overlap the other calls; inactive means below that.

For COc1cc(C(=O)NCC(c2ccco2)N2CCCC2)ccc1OCc1c(C)noc1C (stereo not drawn) the results were BoNT-A LC inh2 -2, Autofluor counter 23986*, BoNT F protease -3 and Anthrax LF inh2 -2.
Nc1c(Cl)c(Cl)nc(C(=O)OCC(=O)NC2CCCCC2)c1Cl was read as BoNT-A LC inh2 -4, Autofluor counter 6394, BoNT F protease -9 and Anthrax LF inh2 2.
For COc1ccc(N2CCN(c3oc(COc4ccccc4Cl)nc3C#N)CC2)cc1 the results were BoNT-A LC inh2 inconclusive, Autofluor counter 19893*, BoNT F protease -1 and Anthrax LF inh2 -10.
`Cc1ccccc1NC(=O)Cn1c(=O)n(C)c2ccccc21` gave BoNT-A LC inh2 -1, Autofluor counter 21084*, BoNT F protease -1 and Anthrax LF inh2 -2.
Screening Cn1c(SCc2nc(-c3ccccc3)no2)nnc1-c1cccs1 returned BoNT-A LC inh2 inconclusive, Autofluor counter 20460*, BoNT F protease 5 and Anthrax LF inh2 -7.
For CCOC(=O)N1CCN(C(=O)c2cccc(-n3c(=S)[nH]c4cc(Cl)ccc4c3=O)c2)CC1 the results were BoNT-A LC inh2 -2, Autofluor counter 20777*, BoNT F protease -4 and Anthrax LF inh2 -2.
Screening CSCCCN1CCC(n2nccc2NC(=O)CCCc2ccccc2)CC1 returned BoNT-A LC inh2 3, Autofluor counter 5020, BoNT F protease 9 and Anthrax LF inh2 -1.
For COc1cc(/C=C/C(=O)O)ccc1O the results were BoNT-A LC inh2 -1, Autofluor counter 5977, BoNT F protease -19 and Anthrax LF inh2 -1.
Screening O=C(NCc1ccccc1)c1csc2c1CCCC2 returned BoNT-A LC inh2 0, Autofluor counter 2622, BoNT F protease -1 and Anthrax LF inh2 1.
Screening CC(NC(=O)c1ccco1)C(=O)OCc1cccc(Cl)c1 (stereo not drawn) returned BoNT-A LC inh2 -6, Autofluor counter 25194*, BoNT F protease -10 and Anthrax LF inh2 -1.
Cc1ccc(N(CC(=O)N2CCn3c2nc2ccccc23)S(=O)(=O)c2c(C)n[nH]c2C)cc1 was read as BoNT-A LC inh2 -3, Autofluor counter 17135*, BoNT F protease 0 and Anthrax LF inh2 -7.
Screening CC1CCN(S(=O)(=O)c2cc(Cl)ccc2Br)CC1 returned BoNT-A LC inh2 0, Autofluor counter 12013, BoNT F protease -4 and Anthrax LF inh2 0.
Screening CC1(C)CC(=O)c2sc(NS(=O)(=O)Cc3ccccc3)nc2C1 returned BoNT-A LC inh2 inconclusive, Autofluor counter 22981*, BoNT F protease 2 and Anthrax LF inh2 2.
Screening CCn1c(SCC(=O)N/N=C/C=C\c2ccco2)nc2ccccc21 returned BoNT-A LC inh2 0, Autofluor counter 2474, BoNT F protease -2 and Anthrax LF inh2 -1.
`COc1ccc2[nH]c(=O)c(CN(C(=O)c3ccncc3)C(C)C)cc2c1` gave BoNT-A LC inh2 0, Autofluor counter 2505, BoNT F protease -4 and Anthrax LF inh2 -2.
Screening COc1ccc(NC(=O)Nc2cccc3c2O[C@H](CN(C)C(=O)Nc2c(C)noc2C)[C@@H](C)CN([C@H](C)CO)C3=O)cc1 returned BoNT-A LC inh2 -1, Autofluor counter 4851, BoNT F protease -8 and Anthrax LF inh2 3.
For Cc1ccccc1Cn1ccc(NC(=O)c2cc3nc(-c4ccco4)cc(C(F)(F)F)n3n2)n1 the results were BoNT-A LC inh2 0, Autofluor counter 2854, BoNT F protease -3 and Anthrax LF inh2 0.
Screening CSc1ccc(CN(C)C(=O)COc2ccc(C(=O)c3ccccc3)cc2)cc1 returned BoNT-A LC inh2 2, Autofluor counter 3704, BoNT F protease 28 and Anthrax LF inh2 14.
`CCC(=O)N1CCc2cc(S(=O)(=O)CCC(=O)NCc3ccccc3OC)ccc21` gave BoNT-A LC inh2 0, Autofluor counter 4113, BoNT F protease 2 and Anthrax LF inh2 -2.
For CCCNC(=O)Cn1cnc2sc(C(=O)N3CCN(c4ccc(F)cc4)CC3)c(C)c2c1=O the results were BoNT-A LC inh2 0, Autofluor counter 20571*, BoNT F protease 1 and Anthrax LF inh2 -1.
For Cc1ccc2nc(N3CCN(C(=O)c4ccc(F)cc4)CC3)c(C#N)cc2c1 the results were BoNT-A LC inh2 5, Autofluor counter 4690, BoNT F protease 0 and Anthrax LF inh2 0.
Screening CCOc1ccc(C(=O)N2CCCC2)cc1 returned BoNT-A LC inh2 0, Autofluor counter 9070, BoNT F protease 1 and Anthrax LF inh2 -3.
For CCn1nc(CCC(=O)O)c2ccccc2c1=O the results were BoNT-A LC inh2 3, Autofluor counter 22340*, BoNT F protease 3 and Anthrax LF inh2 -1.
For O=c1[nH]c(=O)n(Cc2ccco2)c2c1C(C(F)(F)F)(C(F)(F)F)N=C(CCc1ccccc1)N2 the results were BoNT-A LC inh2 3, Autofluor counter 8965, BoNT F protease 18 and Anthrax LF inh2 0.
For COc1ccc(C(=O)NCc2ccc(N3CCN(C)CC3)cc2)cc1 the results were BoNT-A LC inh2 4, Autofluor counter 3554, BoNT F protease 31 and Anthrax LF inh2 23.
`Cc1cccc(NC(=O)/C=C/c2ccc([N+](=O)[O-])s2)c1` gave BoNT-A LC inh2 1, Autofluor counter 2160, BoNT F protease -6 and Anthrax LF inh2 -1.
`CCOC(=O)N1CCN(c2cc(N)c([N+](=O)[O-])cc2F)CC1` gave BoNT-A LC inh2 1, Autofluor counter 20374*, BoNT F protease 0 and Anthrax LF inh2 0.
For COc1ccc(NC(=O)C(C)N2c3cccc4cccc(c34)S2(=O)=O)cc1 (stereo not drawn) the results were BoNT-A LC inh2 2, Autofluor counter 22225*, BoNT F protease -1 and Anthrax LF inh2 -1.
For CC(C)NC(=O)c1ccc2sc([C@@H]3O[C@H](CO)[C@H](O)[C@H](O)[C@H]3O)nc2c1 the results were BoNT-A LC inh2 0, Autofluor counter 3716, BoNT F protease 4 and Anthrax LF inh2 7.
For CCCc1cc(C(=O)OC)c(NC(=O)CCCC(=O)O)s1 the results were BoNT-A LC inh2 0, Autofluor counter 4683, BoNT F protease -2 and Anthrax LF inh2 3.
O=C(NCc1cccnc1)c1sc2cc(Cl)ccc2c1Cl was read as BoNT-A LC inh2 0, Autofluor counter 11830, BoNT F protease -12 and Anthrax LF inh2 0.
`Cn1c(SCC(=O)N2CCN(c3ccccc3)CC2)nnc1-c1ccco1` gave BoNT-A LC inh2 0, Autofluor counter 20444*, BoNT F protease 0 and Anthrax LF inh2 -2.
For CCn1c(O)c(/C=N/N=C/c2ccccc2)c2ccc(C3=NNC(=O)CC3)cc21 the results were BoNT-A LC inh2 2, Autofluor counter 22930*, BoNT F protease 0 and Anthrax LF inh2 -2.
For CC1(C)Cc2c(C#N)c(NCCN3CCOCC3)nc(-c3ccco3)c2CO1 the results were BoNT-A LC inh2 2, Autofluor counter 21315*, BoNT F protease 1 and Anthrax LF inh2 -6.

High-throughput results deposited in PubChem by NMMLSC.
